Reference: publication PMC9838217, “Structure of SALL4 zinc finger domain reveals link between AT-rich DNA binding and Okihiro syndrome”
Positions count from the first letter of the chain named.

These sequences were tested against T1, SALL4 ZFC4 R900W (HT-SELEX) (Mus musculus, UniProt Q8BX22 870-940, R900W) (assay: HT-SELEX; high values mean tight binding). Conditions: protein: recombinant; vector His6-GST; dsDNA, one strand shown.
T1 sequence: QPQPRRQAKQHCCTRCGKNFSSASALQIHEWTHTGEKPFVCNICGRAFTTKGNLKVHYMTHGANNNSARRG
Method in brief: (§1)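 Recombinant mouse SALL4 zinc finger cluster 4 (residues 870–940, 1 µg), purified, was mixed with library DNA (1.5 µg in the first cycle, 200 ng thereafter) in 100 µl of buffer containing 10 mM Tris–HCl pH 7.5, 50 mM NaCl, poly(dI-dC) and DTT, and left for 10 min at room temperature. Complexes were captured on Ni2+ beads, washed, amplified by PCR and reselected for up to 6 cycles in triplicate, after which MiSeq sequencing and a 6-mer scan followed. Binding signal is the read fraction of each canonical k-mer, given as fold change relative to the starting random library.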

**Q.** For AACAAT, which binding signal is on record?
**A.** Its binding signal is 1.95 ± 0.114 fold-change vs cycle 0.

**Q.** Which binding signal does the source give for GAGGAC here?
**A.** The binding signal was 0.581 ± 0.0167 fold-change vs cycle 0.

**Q.** AGGTTC was tested. Which binding signal did it give?
**A.** Its binding signal is 0.972 ± 0.0561 fold-change vs cycle 0.

**Q.** Which binding signal does the source give for AACAGT here?
**A.** The binding signal was 1.41 ± 0.0726 fold-change vs cycle 0.

**Q.** AGCCTA was tested. Which binding signal did it give?
**A.** Its binding signal is 0.728 ± 0.0355 fold-change vs cycle 0.

**Q.** How did the binding signal turn out when AGACCC was run?
**A.** Its binding signal is 0.511 ± 0.0173 fold-change vs cycle 0.

**Q.** ATCGTG was tested. Which binding signal did it give?
**A.** Its binding signal is 0.775 ± 0.0256 fold-change vs cycle 0.

**Q.** Which binding signal does the source give for ATAACG here?
**A.** The binding signal was 1.3 ± 0.0579 fold-change vs cycle 0.

**Q.** ATGATA was tested. Which binding signal did it give?
**A.** Its binding signal is 2.14 ± 0.0867 fold-change vs cycle 0.

**Q.** With CAACTA as the sequence, how does the binding signal read?
**A.** The binding signal was 1.31 ± 0.0705 fold-change vs cycle 0.

**Q.** For CATTAA, which binding signal is on record?
**A.** The binding signal was 1.95 ± 0.11 fold-change vs cycle 0.

**Q.** How did the binding signal turn out when CTTACC was run?
**A.** Its binding signal is 1.06 ± 0.0534 fold-change vs cycle 0.

**Q.** With GAACCC as the sequence, how does the binding signal read?
**A.** The binding signal was 0.565 ± 0.0113 fold-change vs cycle 0.

**Q.** With AAAGAA as the sequence, how does the binding signal read?
**A.** Its binding signal is 2.12 ± 0.151 fold-change vs cycle 0.

**Q.** Which binding signal does the source give for AGGCTC here?
**A.** Its binding signal is 0.399 ± 0.014 fold-change vs cycle 0.

**Q.** ACCTAA was tested. Which binding signal did it give?
**A.** The binding signal was 1.46 ± 0.0702 fold-change vs cycle 0.

**Q.** GACTGC was tested. Which binding signal did it give?
**A.** Its binding signal is 0.399 ± 0.0161 fold-change vs cycle 0.

**Q.** How did the binding signal turn out when CCTGTC was run?
**A.** Its binding signal is 0.533 ± 0.0129 fold-change vs cycle 0.

**Q.** Which binding signal does the source give for CAAATA here?
**A.** The binding signal was 1.72 ± 0.1 fold-change vs cycle 0.

**Q.** Which binding signal does the source give for ATGTAC here?
**A.** The binding signal was 1.38 ± 0.0189 fold-change vs cycle 0.

**Q.** Which binding signal does the source give for AACACG here?
**A.** Its binding signal is 0.737 ± 0.0205 fold-change vs cycle 0.

**Q.** With CATTGC as the sequence, how does the binding signal read?
**A.** Its binding signal is 0.712 ± 0.0136 fold-change vs cycle 0.

**Q.** GAATCC was tested. Which binding signal did it give?
**A.** Its binding signal is 0.935 ± 0.0194 fold-change vs cycle 0.

**Q.** For AAATAT, which binding signal is on record?
**A.** The binding signal was 2.36 ± 0.147 fold-change vs cycle 0.

**Q.** For GAGCAA, which binding signal is on record?
**A.** Its binding signal is 0.69 ± 0.0379 fold-change vs cycle 0.

**Q.** For CAAAAC, which binding signal is on record?
**A.** The binding signal was 1.06 ± 0.0573 fold-change vs cycle 0.

**Q.** Which binding signal does the source give for AACACT here?
**A.** Its binding signal is 1.39 ± 0.0403 fold-change vs cycle 0.

**Q.** With GGAACA as the sequence, how does the binding signal read?
**A.** Its binding signal is 0.882 ± 0.0371 fold-change vs cycle 0.

**Q.** For CTCTCA, which binding signal is on record?
**A.** Its binding signal is 0.992 ± 0.023 fold-change vs cycle 0.

**Q.** For GAGAAA, which binding signal is on record?
**A.** Its binding signal is 1.39 ± 0.0816 fold-change vs cycle 0.

**Q.** With ACTGGA as the sequence, how does the binding signal read?
**A.** Its binding signal is 0.993 ± 0.0196 fold-change vs cycle 0.

**Q.** How did the binding signal turn out when CTATAC was run?
**A.** Its binding signal is 1.46 ± 0.0569 fold-change vs cycle 0.

**Q.** For GCCTAC, which binding signal is on record?
**A.** Its binding signal is 0.368 ± 0.00435 fold-change vs cycle 0.

**Q.** ATCGCA was tested. Which binding signal did it give?
**A.** The binding signal was 0.522 ± 0.0161 fold-change vs cycle 0.

**Q.** For AATTAA, which binding signal is on record?
**A.** The binding signal was 2.6 ± 0.189 fold-change vs cycle 0.

**Q.** With CCGAAG as the sequence, how does the binding signal read?
**A.** The binding signal was 0.441 ± 0.0244 fold-change vs cycle 0.

**Q.** For CCCAAA, which binding signal is on record?
**A.** Its binding signal is 0.653 ± 0.0116 fold-change vs cycle 0.

**Q.** With CACAAC as the sequence, how does the binding signal read?
**A.** Its binding signal is 0.72 ± 0.018 fold-change vs cycle 0.

**Q.** With ATGCGA as the sequence, how does the binding signal read?
**A.** The binding signal was 0.556 ± 0.0155 fold-change vs cycle 0.

**Q.** How did the binding signal turn out when ATACAA was run?
**A.** Its binding signal is 1.98 ± 0.0733 fold-change vs cycle 0.

These sequences were tested against T2, SALL4 ZFC4 G921D (HT-SELEX) (Mus musculus, UniProt Q8BX22 870-940, G921D) (assay: HT-SELEX; high values mean tight binding). Conditions: protein: recombinant; vector His6-GST; dsDNA, one strand shown.
T2 sequence: T1 sequence with W31R, G52D
Method in brief: as §1

**Q.** How did the binding signal turn out when AACAAT was run?
**A.** Its binding signal is 1.79 ± 0.145 fold-change vs cycle 0.

**Q.** Which binding signal does the source give for GAGGAC here?
**A.** The binding signal was 0.671 ± 0.0146 fold-change vs cycle 0.

**Q.** AGGTTC was tested. Which binding signal did it give?
**A.** Its binding signal is 1.02 ± 0.0282 fold-change vs cycle 0.

**Q.** With AACAGT as the sequence, how does the binding signal read?
**A.** The binding signal was 1.35 ± 0.0692 fold-change vs cycle 0.

**Q.** Which binding signal does the source give for AGCCTA here?
**A.** The binding signal was 0.832 ± 0.0333 fold-change vs cycle 0.

**Q.** AGACCC was tested. Which binding signal did it give?
**A.** The binding signal was 0.612 ± 0.0617 fold-change vs cycle 0.

**Q.** With ATCGTG as the sequence, how does the binding signal read?
**A.** The binding signal was 0.876 ± 0.0311 fold-change vs cycle 0.

**Q.** With ATAACG as the sequence, how does the binding signal read?
**A.** The binding signal was 1.23 ± 0.0819 fold-change vs cycle 0.

**Q.** For ATGATA, which binding signal is on record?
**A.** Its binding signal is 1.86 ± 0.153 fold-change vs cycle 0.

**Q.** Which binding signal does the source give for CAACTA here?
**A.** Its binding signal is 1.29 ± 0.0584 fold-change vs cycle 0.

**Q.** How did the binding signal turn out when CATTAA was run?
**A.** The binding signal was 1.74 ± 0.165 fold-change vs cycle 0.

**Q.** With CTTACC as the sequence, how does the binding signal read?
**A.** The binding signal was 1.02 ± 0.0246 fold-change vs cycle 0.

**Q.** For GAACCC, which binding signal is on record?
**A.** Its binding signal is 0.668 ± 0.0409 fold-change vs cycle 0.

**Q.** Which binding signal does the source give for AAAGAA here?
**A.** Its binding signal is 1.8 ± 0.181 fold-change vs cycle 0.

**Q.** Which binding signal does the source give for AGGCTC here?
**A.** Its binding signal is 0.546 ± 0.0493 fold-change vs cycle 0.

**Q.** ACCTAA was tested. Which binding signal did it give?
**A.** Its binding signal is 1.37 ± 0.0509 fold-change vs cycle 0.

**Q.** Which binding signal does the source give for GACTGC here?
**A.** Its binding signal is 0.525 ± 0.0461 fold-change vs cycle 0.

**Q.** For CCTGTC, which binding signal is on record?
**A.** The binding signal was 0.619 ± 0.0538 fold-change vs cycle 0.

**Q.** With CAAATA as the sequence, how does the binding signal read?
**A.** Its binding signal is 1.55 ± 0.137 fold-change vs cycle 0.

**Q.** For ATGTAC, which binding signal is on record?
**A.** Its binding signal is 1.32 ± 0.0512 fold-change vs cycle 0.

**Q.** For AACACG, which binding signal is on record?
**A.** Its binding signal is 0.823 ± 0.0377 fold-change vs cycle 0.

**Q.** For CATTGC, which binding signal is on record?
**A.** The binding signal was 0.825 ± 0.0379 fold-change vs cycle 0.

**Q.** For GAATCC, which binding signal is on record?
**A.** The binding signal was 0.989 ± 0.0139 fold-change vs cycle 0.

**Q.** Which binding signal does the source give for AAATAT here?
**A.** Its binding signal is 2.07 ± 0.227 fold-change vs cycle 0.

**Q.** How did the binding signal turn out when GAGCAA was run?
**A.** The binding signal was 0.797 ± 0.00723 fold-change vs cycle 0.

**Q.** Which binding signal does the source give for CAAAAC here?
**A.** Its binding signal is 1.08 ± 0.0366 fold-change vs cycle 0.

**Q.** Which binding signal does the source give for AACACT here?
**A.** Its binding signal is 1.33 ± 0.0261 fold-change vs cycle 0.

**Q.** GGAACA was tested. Which binding signal did it give?
**A.** Its binding signal is 0.956 ± 0.0475 fold-change vs cycle 0.

**Q.** CTCTCA was tested. Which binding signal did it give?
**A.** Its binding signal is 1.04 ± 0.0372 fold-change vs cycle 0.

**Q.** How did the binding signal turn out when GAGAAA was run?
**A.** Its binding signal is 1.29 ± 0.0905 fold-change vs cycle 0.

**Q.** For ACTGGA, which binding signal is on record?
**A.** The binding signal was 1.01 ± 0.0605 fold-change vs cycle 0.

**Q.** CTATAC was tested. Which binding signal did it give?
**A.** The binding signal was 1.37 ± 0.0569 fold-change vs cycle 0.

**Q.** GCCTAC was tested. Which binding signal did it give?
**A.** Its binding signal is 0.499 ± 0.0602 fold-change vs cycle 0.

**Q.** How did the binding signal turn out when ATCGCA was run?
**A.** Its binding signal is 0.667 ± 0.0619 fold-change vs cycle 0.

**Q.** For AATTAA, which binding signal is on record?
**A.** The binding signal was 2.2 ± 0.282 fold-change vs cycle 0.

**Q.** Which binding signal does the source give for CCGAAG here?
**A.** The binding signal was 0.553 ± 0.046 fold-change vs cycle 0.

**Q.** CCCAAA was tested. Which binding signal did it give?
**A.** The binding signal was 0.729 ± 0.0699 fold-change vs cycle 0.

**Q.** CACAAC was tested. Which binding signal did it give?
**A.** Its binding signal is 0.828 ± 0.0337 fold-change vs cycle 0.

**Q.** How did the binding signal turn out when ATGCGA was run?
**A.** Its binding signal is 0.689 ± 0.0646 fold-change vs cycle 0.

**Q.** Which binding signal does the source give for ATACAA here?
**A.** The binding signal was 1.76 ± 0.0991 fold-change vs cycle 0.
